Screening data from PubChem.
PNC assembly inh: perinucleolar compartment assembly inhibition; PC3M PTB-GFP, PNC prevalence imaging, 16 h; hits give low values; activity change (PNC), negative = inhibition, % at 10 µM; hit rate 3.1% among 140,000;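 active = readout at or below -70, meaning at least 70% loss of cells showing the perinucleolar compartment, a nuclear body marking cancer cells; inconclusive = readout between -30 and a set limit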;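 also: plate controls were DMSO wells for no effect and camptothecin positive control wells for full effect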
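Read-out is percentage of cells bearing a perinucleolar compartment, from automated 20x imaging of fixed, Hoechst-stained PC3M PTB-GFP cells. Cells were seeded 4 h, then exposed 16 h to compound (23 nl of library stock) in duplicate plates.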
IMPase cell inh: IMPase inhibition in cells; inhibition (IP1 accumulation), % at 46.1 µM; 120,000 tested, under 10 active; CHO-M1 cells, IP1 accumulation, HTRF TR-FRET ratio; P97697; active = well fitted curve in the direction sought with a large enough effect in the signal ratio, not every such curve was filed as active; inconclusive = small, poorly fitted or top-dose-only effect, or a change in a side signal; inactive = no such curve, though single readings can be large or run the other way; the % refers to the signal ratio;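 also: cells stimulated with carbachol in lithium chloride buffer; plate controls were DMSO basal wells for no effect and reference inhibitor wells for full effect; higher means more IMPase inhibition seen as more IP1 and lower FRET ratio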
Target sequence (P97697 whole entry, looked up): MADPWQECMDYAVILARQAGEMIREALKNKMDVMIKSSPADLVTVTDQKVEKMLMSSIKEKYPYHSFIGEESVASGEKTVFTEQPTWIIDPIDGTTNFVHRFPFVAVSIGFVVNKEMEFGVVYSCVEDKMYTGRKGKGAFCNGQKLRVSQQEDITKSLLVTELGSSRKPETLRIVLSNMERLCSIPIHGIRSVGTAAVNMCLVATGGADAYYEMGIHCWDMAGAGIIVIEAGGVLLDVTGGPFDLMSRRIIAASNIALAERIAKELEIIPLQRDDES
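Elevated IP1 in lysates lowers TR-FRET signal (665/620 ratio and 620 channel reported). Cells were CHO-M1, given carbachol (50 uM as added) plus 50mM LiCl, pH 7.4, 30 min, 37C; compounds titrated up to 46 uM; AC50 by Hill equation.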
Lamin A splicing: LMNA splicing modulation. HeLa LMNA splicing GFP/RFP minigene ratio, 48 h. hit rate 0.01% among 200,000. Potency, µM (titrated, usually from 46.1 µM), for the others: top-dose ratio change, negative = inhibition, most hits filed as inhibitors. AID 1487; active = well fitted inhibition curve with a large enough effect in the signal ratio, with a control signal flat, not every such curve was filed as active; inconclusive = small, poorly fitted or top-dose-only effect, or effect the other way, or a change in a side signal; the % refers to the signal ratio; also: potency is read from the fitted curve at half-maximal effect
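S3 HeLa cells stably expressing lamin A-EGFP splicing minigene plus DsRed2, 600 cells/well, 48 h compound exposure at 37C. Laser-scanning cytometry; analysed as GFP (500-530 nm)/RFP (575-640 nm) total intensity ratio; 0.5% DMSO vehicle.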
Active calls of the source: *; ? = inconclusive; / = no result shown; [ ] = remark or other dose. Shown is part of a subset that was picked to be rich in hits. Unless noted, % is scaled to controls: 0 for no effect and ±100 for the full control effect.

SMILES	PNC assembly inh	IMPase cell inh	Lamin A splicing
CCCNC(=O)C12CCC(C)(c3nc4cc(C)c(C)cc4nc31)C2(C)C (stereo not given)	/	/	-10%[9.22 µM]
CC(C)(C)Cc1nnc(NS(=O)(=O)c2ccc(F)cc2)s1	-82*	8	13%
COc1ccc(C(=O)CN2C(=O)N(c3cc(C)ccc3C)S(=O)(=O)c3ccccc32)cc1	/	/	9%[46 µM]
COc1ccc(Cl)cc1C1CC(=O)Nc2cc3c(cc21)OCCO3 (stereo not given)	/	5	/
N#C/C(=C\c1c[nH]c2ccccc12)c1nnc2n1CCCCC2	2	-3	?
Cc1ccc(NC(c2cccc(Cl)c2)c2nnc(-c3ccccc3)o2)cc1F (stereo not given)	/	2	/
COc1ccc(CNC(=O)C2=C(C)C(=O)OC23CCN(C(C)=O)CC3)cc1	/	/	17%[46 µM]
CCN(C(=O)CN1CC(C)OC(C)C1)c1c(N)n(Cc2ccccc2)c(=O)[nH]c1=O (stereo not given)	/	/	-8%[46 µM]
CCN(Cc1ccccc1)C(=O)C1CCN(S(=O)(=O)c2c(C)noc2/C=C/c2ccc(C)cc2)CC1	/	/	-1%[46 µM]
COc1ccc(OC)c(NC(=O)CCc2c(C)nn(-c3ccc(N4CCCC4)nn3)c2C)c1	/	/	-4%[46 µM]
CCOc1ccc(C(CC(=O)O)NC(=O)COc2ccccc2OC)cc1OC (stereo not given)	/	/	15%[9.22 µM]
CC(=O)Nc1ccc(OCC(O)CN2CCN(c3cccc(Cl)c3)CC2)cc1 (stereo not given)	-6	5	-9%
CC(=O)c1ccc(S(=O)(=O)N2CCn3cccc3C2c2ccccc2F)cc1 (stereo not given)	/	/	-7%[46 µM]
CCCCc1nn2c(=O)cc(COC(=O)CNC(=O)c3ccccc3C)nc2s1	/	/	8%[46 µM]
COc1ccc(/C=N/NC(=O)c2snnc2C)c(OC)c1OC	/	/	8%[46 µM]
Cc1cnc(C(=O)Nc2ccc(N3CCOCC3)cc2)cn1	-100*	-2	-3%
CC1(C)Cc2ccccc2-c2c1c(=O)n(Cc1ccccc1)c1nnnn21	-100*	-16	?
COC(=O)C1=C(C)N=C2SCCC(=O)N2C1c1ccc(C(=O)OC)cc1 (stereo not given)	29	6	8%
O=C1/C(=C\c2cccnc2)Sc2ccccc21	-14	-5	-12%
COc1ccc(S(=O)(=O)NCCc2sc(-c3cccnc3)nc2C)c(F)c1	/	/	13%[46 µM]
COc1ccc(C2c3cccn3CCN2S(=O)(=O)c2ccccc2[N+](=O)[O-])cc1OC (stereo not given)	/	/	5%[46 µM]
Cc1ccccc1CN1CCC(CNc2ncnc3onc(-c4ccc(F)cc4)c23)CC1	/	/	-7%[46 µM]
CN(C)c1ncc2nc(-c3cccc(C#N)c3)c(=O)n(C)c2n1	/	/	2%
Cc1ccsc1CN(C)C(=O)CCc1nnc(COc2ccccc2)o1	/	/	-3%[46 µM]
COCCN(C(=O)CNC(=O)c1ccco1)C(C(=O)NC1CCCC1)c1cccs1 (stereo not given)	-100*	6	-1%
SMILES	PNC assembly inh	IMPase cell inh	Lamin A splicing
Cn1c(COc2ccccc2)nnc1SCc1cc(=O)[nH]c2ccccc12	-107*	5	-14%
CC(=O)Nc1cc(N2C(=O)CCC2=O)ccc1Cl	-82*	/	-4%
Cc1nc(C)c(C(=O)C2=C(O)C(=O)N(CCN(C)C)C2c2ccccc2)s1 (stereo not given)	?	-16	16%
CCOC1=C/C(=C/c2c(N)n3nc(-c4ccccc4)sc3nc2=O)C=CC1=O	/	/	-7%[46 µM]
Cc1ccc(S(=O)(=O)NNC(=O)c2sc3nc(C)cc(C)c3c2-n2cccc2)cc1	-90*	-1[1.84 µM]	2%
O=C(O)c1ccccc1NCc1ccncc1	7	5	12%
O=C(NC1CCCCC1)N(Cc1cc2cc3c(cc2[nH]c1=O)OCCO3)C1CCCCC1	?	-6	4%
Cc1cccc(N2CCN(C(c3ccccc3)c3nnc(-c4ccccc4Cl)o3)CC2)c1C (stereo not given)	/	1	/
COc1cc2c(cc1OC)C1Cc3ccc(OC)c(OC)c3CN1CC2 (stereo not given)	-86*	0	?
COc1ccc(S(=O)(=O)N2CCCCCC2)cc1N	/	/	0%[46 µM]
Cc1cc(N(C(=O)c2ccco2)C(C(=O)NC2CCCCC2)c2ccccc2)ccc1-n1cnnn1 (stereo not given)	-6	11	-7%
Cc1ccc2c(c1)N(CC(=O)Nc1ccccc1C(F)(F)F)C(=O)c1cccnc1O2	/	/	-11%[46 µM]
O=C(CSc1nc(O)cc(=O)[nH]1)N1CCCc2ccccc21	-30	-1	11%
CC(=O)N1c2ccc(S(=O)(=O)N3CCCCCC3)cc2CC1C(=O)NCc1cccc(C)c1 (stereo not given)	/	/	5%[46 µM]
O=C(NCc1ccccn1)c1coc(=O)c(Br)c1	-87*	3	9%
CC1CCCC(NC(=O)CNCc2ccccc2F)C1C (stereo not given)	/	/	16%[9.22 µM]
CCOC(=O)N1CCN(S(=O)(=O)c2ccc(OCC(=O)OC)c(C)c2)CC1	-84*	3	-11%
C/C(Cn1cnc([N+](=O)[O-])n1)=N\NC(=O)c1ccc(F)cc1	14	3	-7%
COc1ccc(C2C(C(=O)N3CC(C)CC(C)C3)c3ccccc3C(=O)N2C)cc1 (stereo not given)	103	10	-1%
CCN(CC)C(=O)NC1CC2CCCC(C1)N2Cc1ccccc1 (stereo not given)	-92*	10	5%
C=CCn1c(=S)[nH]c2nc3c(cc2c1=O)CCCC3	13	-2	-1%
COc1ccc(CCCc2nnc(SCC(=O)Nc3cccc(F)c3C)o2)cc1	/	32	/
COc1ccc(OC2C(=O)N(Cc3ccc(F)cc3)C2c2ccc(OC)c(OC)c2)cc1 (stereo not given)	34	0	-11%
CCOC(=O)N1CCN(c2ncnc3c2[nH]c2ccc(F)cc23)CC1	-6	6	?
O=C(Nc1ccc(SC(F)F)cc1)C12CCC(CC1)C2	-113*	-2	-2%
SMILES	PNC assembly inh	IMPase cell inh	Lamin A splicing
Cn1nnnc1SCC(=O)Nc1ccccc1Cl	34	-2	11%
CN(C)CCCN1C(=O)C(=O)/C(=C(/O)c2ccc3c(c2)OCCO3)C1c1ccco1 (stereo not given)	-86*	-6	-1%
CCn1c(SCC(=O)C(C)(C)C)nnc1-c1cnccn1	-100*	-1	-2%
O=C(Cn1cc2c(n1)CCCCC2)N1CCCCC1	-119*	-4	-4%
CN(Cc1ccccc1)C(=O)COC(=O)c1ccc(S(=O)(=O)N(C)C)cc1	/	/	5%[46 µM]
CS(=O)(=O)N(Cc1ccco1)CC(O)Cn1cc(C=O)c2ccccc21 (stereo not given)	-88*	-10	-7%
COc1cc(C2C(C#N)=C(C)NC3=C2C(=O)c2ccccc23)cc(OC)c1OC (stereo not given)	-116*	6[1.84 µM]	?
CCOC(=O)NC(=O)/C(C=Nc1ccc(Cl)cc1)=C(\C)O	/	/	4%[46 µM]
CC(C)NC(=O)NC(=O)COC(=O)c1ccc(OC(F)(F)F)cc1	-89*	/	15%
CC1CCc2sc(NC(=S)NC(=O)c3ccccc3)c(C#N)c2C1 (stereo not given)	-80*	/	-11%
Cc1ccc(-c2nc(=S)c3c(n2Cc2ccco2)CCCC3)cc1	-129*	0	-13%
COC(=O)CC1=C(C(=O)OC)C(c2cccs2)C(C#N)=C(N)O1 (stereo not given)	-119*	-5	1%
Cc1ccccc1NC(=O)C1(C)Cc2ccccc2C(=O)O1 (stereo not given)	75	-7	-7%
